# Measured values: the supplement of paper PMC9694430
# Where “and” joins values, the source holds several entries; their conditions need not be identical. Equal values may be shown once. Where a name gives a salt, the structure may show the parent alone.
# Test system: LOC_OS01G13800-cb001
# Test: thermal shift delta Tm vs DMSO control; higher = stronger stabilization (binding)
# Settings: 12.5 µM; protein concentration 2 µM
# Method in brief: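 Thermal shift values come from differential scanning fluorimetry on purified rice kinase domains made in E. coli, with melting temperatures obtained from Boltzmann fits. Samples of 19.5 μl held 2 μM kinase, 100 mM potassium phosphate pH 7.5, 150 mM NaCl, 10% glycerol, 5 × SYPRO Orange and compound in DMSO, and were heated from 25°C to 95°C at 0.05°C/s. Each shift is a triplicate mean relative to the DMSO-only protein sample.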
# 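Also: purified Escherichia coli-expressed rice kinase domain construct.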
row,SMILES,thermal shift delta Tm
1,Cc1ccc(S(=O)(=O)/C=C/C#N)cc1,-0.18 °C
2,"CCCS(=O)(=O)Nc1ccc(F)c(C(=O)c2c[nH]c3ncc(-c4ccc(Cl)cc4)cc23)c1F [Vemurafenib (PLX4032, RG7204)]",1.27 °C
3,C[C@@H](N)c1ccc(C(=O)Nc2ccnc3[nH]ccc23)cc1,0.63 °C
4,O=C(NC1CCNCC1)c1n[nH]cc1NC(=O)c1c(Cl)cccc1Cl,-0.01 °C and 1.05 °C
5,NCC(=O)Nc1ccc(-n2nc(C(F)(F)F)cc2-c2ccc3c(ccc4ccccc43)c2)cc1,-0.76 °C
6,CCn1c(-c2nonc2N)nc2cnc(Oc3cccc(NC(=O)c4ccc(OCCN5CCOCC5)cc4)c3)cc21,0.89 °C
7,COc1cc2c3cc1Oc1c(OC)c(OC)cc4c1[C@@H](Cc1ccc(O)c(c1)Oc1ccc(cc1)C[C@@H]3N(C)CC2)N(C)CC4 [Berbamine (dihydrochloride)],-0.62 °C
8,COc1cc2ncc(-c3ccccc3)nc2cc1OC [Tyrphostin AG 1296],-0.26 °C
9,C[C@H]1CNCCCN1S(=O)(=O)c1cccc2cncc(F)c12 [Ripasudil (K-115) hydrochloride dihydrate],1.05 °C
10,N#Cc1c(NC(=O)c2cccc3ccccc23)sc2c1CCCC2 [JNK Inhibitor IX],0.52 °C
11,CC(C)N(CCC(=O)c1ccc2ccccc2c1)Cc1ccccc1,-1.25 °C
12,COC(=O)c1ccc2c(c1)NC(=O)/C2=C(\Nc1ccc(N(C)C(=O)CN2CCN(C)CC2)cc1)c1ccccc1 [Nintedanib (BIBF 1120)],-0.11 °C
13,Nc1ccc(-c2ccc3ncc4ccc(=O)n(-c5cccc(C(F)(F)F)c5)c4c3c2)cn1 [Torin 2],-0.87 °C
